For three compounds, potency estimated from few doses results are on record in paper PMC11062922 (Nature Chemical Biology, 2023).

Common to all, as to set-up: species or system human, MV4-11 + K-562 + COLO205 + SK-N-BE2 + OVCAR-8
The test system of test [1] is ACVR1B. The settings on record: read-out: apparent Kd, compound concentrations: 100 nM and 1000 nM (sheet 'Samples'), n = 1.
The subject of test [2] is ADRBK1. Particulars: read-out: apparent Kd; compound concentrations: 100 nM and 1000 nM (sheet 'Samples'), CATDS: 5.42741985746545E-2; n = 1.
Test [3] concerns AKT1. Particulars: read-out: apparent Kd; compound concentrations: 100 nM and 1000 nM (sheet 'Samples'), CATDS: 5.4273018110040303E-2; n = 1.
Test [4] has as its system AKT2. Particulars: read-out: apparent Kd; compound concentrations: 100 nM and 1000 nM (sheet 'Samples'), CATDS: 6.3448544870815707E-2; n = 1.
The test system of test [5] is CDK17. Particulars: read-out: apparent Kd; compound concentrations: 100 nM and 1000 nM (sheet 'Samples'), CATDS: 4.6046417847887898E-2; n = 1.
For test [6], the system named is CDK6. Particulars: read-out: apparent Kd; compound concentrations: 100 nM and 1000 nM (sheet 'Samples'), CATDS: 4.5600576408269602E-2; n = 1.
Test [7] relates to CSNK1A1. The settings on record: read-out: apparent Kd, compound concentrations: 100 nM and 1000 nM (sheet 'Samples'), n = 1.
For test [8], the system named is LIMK1. The settings on record: read-out: apparent Kd; compound concentrations: 100 nM and 1000 nM (sheet 'Samples'), CATDS: 4.6691533927662399E-2; n = 1.
Test [9] deals with MAP2K1. Particulars: read-out: apparent Kd; compound concentrations: 100 nM and 1000 nM (sheet 'Samples'), CATDS: 5.0029485958775197E-2; n = 1.
The subject of test [10] is MAP2K2. The settings on record: read-out: apparent Kd; compound concentrations: 100 nM and 1000 nM (sheet 'Samples'), CATDS: 5.0543278096989601E-2; n = 1.
Test [11] has as its system NCL. Particulars: read-out: apparent Kd; compound concentrations: 100 nM and 1000 nM (sheet 'Samples'), CATDS: 4.2837987158590003E-2; n = 1.
Test [12] deals with NQO1. Particulars: read-out: apparent Kd; compound concentrations: 100 nM and 1000 nM (sheet 'Samples'), CATDS: 5.1571181916601101E-2; n = 1.
The subject of test [13] is PHKG2. Particulars: read-out: apparent Kd; compound concentrations: 100 nM and 1000 nM (sheet 'Samples'), CATDS: 4.0833835587176903E-2; n = 1.
The test system of test [14] is PIM2. The settings on record: read-out: apparent Kd; compound concentrations: 100 nM and 1000 nM (sheet 'Samples'), CATDS: 5.4197855398822901E-2; n = 1.
The subject of test [15] is PIP4K2C. Particulars: read-out: apparent Kd; compound concentrations: 100 nM and 1000 nM (sheet 'Samples'), CATDS: 6.0471713091723403E-2; n = 1.
Test [16] concerns PRKAG1. The settings on record: read-out: apparent Kd; compound concentrations: 100 nM and 1000 nM (sheet 'Samples'), CATDS: 6.5107573303195193E-2; n = 1.
Test [17] has as its system PYGL. Particulars: read-out: apparent Kd; compound concentrations: 100 nM and 1000 nM (sheet 'Samples'), CATDS: 4.9538207783530498E-2; n = 1.
Test [18] deals with VDAC3. Particulars: read-out: apparent Kd; compound concentrations: 100 nM and 1000 nM (sheet 'Samples'), CATDS: 4.4574473592348701E-2; n = 1.
Test [19] deals with YES1. Particulars: read-out: apparent Kd; compound concentrations: 100 nM and 1000 nM (sheet 'Samples'), CATDS: 6.4280508089749694E-2; n = 1.
The test system of test [20] is ZAK. The settings on record: read-out: apparent Kd; compound concentrations: 100 nM and 1000 nM (sheet 'Samples'), CATDS: 3.9848277554837802E-2; n = 1.
The subject of test [21] is AKT3. The settings on record: read-out: apparent Kd; compound concentrations: 100 nM and 1000 nM (sheet 'Samples'), CATDS: 5.7187277937225903E-2; n = 1.
In test [22] the test system is CIT. Particulars: read-out: apparent Kd, compound concentrations: 100 nM and 1000 nM (sheet 'Samples'), n = 1.
Test [23] concerns CSNK1D. The settings on record: read-out: apparent Kd, compound concentrations: 100 nM and 1000 nM (sheet 'Samples'), n = 1.
In test [24] the test system is CSNK1E. Particulars: read-out: apparent Kd, compound concentrations: 100 nM and 1000 nM (sheet 'Samples'), n = 1.
Test [25] concerns MAPK10. Particulars: read-out: apparent Kd, compound concentrations: 100 nM and 1000 nM (sheet 'Samples'), n = 1.
The subject of test [26] is MAPK14. Particulars: read-out: apparent Kd, compound concentrations: 100 nM and 1000 nM (sheet 'Samples'), n = 1.
Test [27] relates to MAPK9. Particulars: read-out: apparent Kd, compound concentrations: 100 nM and 1000 nM (sheet 'Samples'), n = 1.
In test [28] the test system is MAPKAPK2. Particulars: read-out: apparent Kd, compound concentrations: 100 nM and 1000 nM (sheet 'Samples'), n = 1.
For test [29], the system named is MYLK3. The settings on record: read-out: apparent Kd; compound concentrations: 100 nM and 1000 nM (sheet 'Samples'), CATDS: 7.2718608613227403E-2; n = 1.
Test [30] concerns RIPK2. The settings on record: read-out: apparent Kd; compound concentrations: 100 nM and 1000 nM (sheet 'Samples'), CATDS: 6.8187313119451795E-2; n = 1.
The subject of test [31] is TGFBR1. The settings on record: read-out: apparent Kd; compound concentrations: 100 nM and 1000 nM (sheet 'Samples'), CATDS: 5.4047908089072998E-2; n = 1.
Test [32] has as its system T1, DJA1.
T1 construct: gene DNAJA1
The settings on record: read-out: apparent Kd; compound concentrations: 100 nM and 1000 nM (sheet 'Samples'), CATDS: 6.7999729986940594E-2; n = 1.

Test [33] deals with GAK. Particulars: read-out: apparent Kd; compound concentrations: 100 nM and 1000 nM (sheet 'Samples'), CATDS: 6.3982915513231806E-2; n = 1.
Test [34] relates to PKN3. The settings on record: read-out: apparent Kd; compound concentrations: 100 nM and 1000 nM (sheet 'Samples'), CATDS: 6.6861054791119798E-2; n = 1.
The subject of test [35] is PRKCQ. Particulars: read-out: apparent Kd; compound concentrations: 100 nM and 1000 nM (sheet 'Samples'), CATDS: 6.9749841239759497E-2; n = 1.

Read-outs that look alike come from different tables or passages of the source.

For `Cc1nnc(-c2ccc(C)c(-c3ccc(C(=O)Nc4cccc(C#N)c4)cc3)c2)o1` [GW607117X], the potency estimated from few doses was 1.17 µM in test [1] (CATDS: 5.7242163764382799E-2); 1.29 µM in test [2]; 1.29 µM in test [3]; 0.976 µM in [4]; 1.81 µM in [5]; 1.85 µM in test [6]. Besides, the potency estimated from few doses in test [7] (CATDS: 4.1256570238539701E-2) is 2.36 µM; in test [8], 1.75 µM; in test [9] it was 1.51 µM; in [10], 1.48 µM; in test [11], 2.14 µM; in [12], 1.42 µM. Also, the potency estimated from few doses in test [13] is 2.42 µM; in [14], 1.29 µM; in test [15], 1.06 µM; in [16], 0.935 µM; in test [17] it was 1.55 µM; in test [18] it was 1.95 µM. Besides, the potency estimated from few doses in test [19] was 0.955 µM; in [20], 2.58 µM.
Consider `Nc1nccc(-c2c(-c3ccc(F)cc3)ncn2CCCN2CCOCC2)n1` [SB-216385], for which the potency estimated from few doses in test [1] (CATDS: 6.1592389938983201E-2) was 1.12 µM; in test [21], 1.44 µM; in test [22] (CATDS: 5.03714140810754E-2) it was 2.4 µM; in test [7] (CATDS: 7.2342208976373404E-2), 0.712 µM; in [23] (CATDS: 0.22591064083460399) it was 0.0866 µM; in [24] (CATDS: 0.181188642263544), 0.12 µM. The potency estimated from few doses in test [25] (CATDS: 8.4251059270540496E-2) was 0.493 µM; in test [26] (CATDS: 0.16940162518750301), 0.134 µM; in test [27] (CATDS: 7.1166451805227196E-2), 0.743 µM; in test [28] (CATDS: 7.7439810634818695E-2), 0.601 µM; in [29], 0.703 µM; in test [30] it was 0.834 µM. For the same compound, the potency estimated from few doses in test [31] was 1.77 µM.
Consider `Fc1ccc(-c2nn3ccccc3c2-c2ccncc2)cc1` [GW434756X], for which the potency estimated from few doses in test [1] (CATDS: 6.8235886805588605E-2) is 1.23 µM; in [22] (CATDS: 6.8145894715466407E-2) it was 1.23 µM; in test [7] (CATDS: 7.0903830983545899E-2), 1.12 µM; in test [23] (CATDS: 0.180022890791455), 0.233 µM; in test [24] (CATDS: 9.3100036539018993E-2) it was 0.644 µM; in test [32] it was 1.24 µM. Besides, the potency estimated from few doses in test [33] was 1.44 µM; in test [25] (CATDS: 7.0993589128773599E-2), 1.12 µM; in test [26] (CATDS: 8.8352679979738905E-2), 0.709 µM; in test [27] (CATDS: 6.4345745846517005E-2), 1.42 µM; in [28] (CATDS: 0.114976727477382), 0.449 µM; in test [34] it was 1.29 µM. Moreover, the potency estimated from few doses in [35] was 1.16 µM.
